The values that follow come from PubChem BioAssay (NCATS).

The nature of test [1]: qHTS Assay for Identifying Gametocytocidal Compounds (AID 743244).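 Also: % is scaled to controls: 0 for no effect and ±100 for the full control effect; actives lower the fluorescent signal which means gametocytes are killed.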 The conditions noted are these: P. falciparum 3D7 stage III-V gametocytes, alamarBlue, 72 h; max response: stronger effect = lower value. In outline: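 P. falciparum 3D7 stage III–V gametocytes (20,000 cells/well) were exposed to compounds for 72 h at 37 °C, 5% CO2. AlamarBlue was then added for 24 h; decreased resorufin fluorescence (Ex 525/Em 598 nm) indicated loss of viability.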
Background: Quantitative high-throughput screening tests each substance at several concentrations.

A short description of test [2]: qHTS assay for measurement of the activity of small molecule inhibitors on Zika virus induced Caspase-3 activity in human iPSC derived neural progenitor cells (hNPCs) (AID 1224857). Also: % of control where 0% means no effect; nearly all actives have a fitted effect of over 65% in size. In outline: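 hNPCs seeded 350 cells/well, cultured 16–20 h; compounds added 1 h before ZIKV (2 FFU/cell), 37 C 6 h. Caspase-Glo 3/7 luminescence after 30 min RT; % inhibition from induction scaled to uninfected (0%) and infected (100%) wells.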

Test [3] is described as follows: qHTS assay for measurement of the activity of small molecule inhibitors on Zika virus induced Caspase-3 activity in human astrocytoma cells (AID 1224859).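 Also: plate controls were ZIKV-infected untreated cells for no effect and uninfected cells for full effect.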 Summed up: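 Luminescence read-out (Caspase-Glo 3/7, 30 min RT) of caspase activity in SNB-19 cells infected 6 h with ZIKV, 2 FFU/cell, after 1 h compound pretreatment; % inhibition from induction normalised to uninfected (0%) and infected (100%) wells.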

Test [4] can be described thus: qHTS assay to identify small molecule inhibitors of chordoma cells - UCH-1 (AID 1259355). Also: % is scaled to controls: 0 for no effect and ±100 for the full control effect; nearly all actives have a fitted effect of over 55% in size. Summed up:
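Cells (800/well) were seeded and left overnight at 37 C, 5% CO2, then treated with drugs at 15 concentrations plus a combination mix of auranofin, camptothecin, doxorubicin, rubitecan and topotecan. Viability after 48hr was read by CellTiter-Glo luminescence.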

The nature of test [5]: qHTS assay to identify small molecule inhibitors of chordoma cells - UCH-2 (AID 1259356). Also: % is scaled to controls: 0 for no effect and ±100 for the full control effect.
Test [6] can be described thus: P-glycoprotein substrates identified in KB-8-5-11 adenocarcinoma cell line, qHTS therapeutic library screen (AID 1346987). Also: % is scaled to controls: 0 for no effect and ±100 for the full control effect; nearly all actives have a fitted effect of over 65% in size. Particulars: outcome: dose series up to 44.5 µM. Summed up:
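KB-8-5-11: colchicine-selected sub-line of KB-3-1 over-expressing P-gp; assay medium lacked colchicine. 72 h drug exposure at 37 degree C, CellTiter-Glo.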

The nature of test [7]: qHTS assay for small molecule antagonists of the retinoid-related orphan receptor gamma (ROR-gamma) signaling pathway - cell viability counter screen (AID 720652; active = well fitted curve in the direction sought with a large enough effect in the repeat runs; an effect the other way counts as inactive or inconclusive;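 also: CHO reporter cells with doxycycline-induced ROR-gamma expression; compound exposure lasted 16 hr before ATP read; % is scaled to controls: 0 for no effect and ±100 for the full control effect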). Summed up: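 Counter screen in CHO cells carrying TET-inducible ROR-gamma and an ROR response element-luciferase reporter; cells plated 5 hr, compound pinned, doxycycline added, then 16 hr at 37 C. Viability read as intracellular ATP by CellTiter-Glo luminescence.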

Test [8] in a line: qHTS assay for small molecule agonists of the antioxidant response element (ARE) signaling pathway measured by Nrf2-dependant transcriptional activity - cell viability counter screen (AID 720653; active = well fitted curve in the direction sought with a large enough effect in the repeat runs; an effect the other way counts as inactive or inconclusive; also: % is scaled to controls: 0 for no effect and ±100 for the full control effect). The conditions noted are these: ARE-bla HepG2 viability, CellTiter-Glo ATP luminescence, 16 h; stronger effect = lower value. In outline: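 ARE-bla HepG2 cells treated with compounds for 16 h at 37C; this counter screen measures viability as intracellular ATP by CellTiter-Glo luminescence after 30 min at room temperature.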

The nature of test [9]: qHTS assay for cell viability of HEK293 cells (AID 743288). Also: % is scaled to controls: 0 for no effect and ±100 for the full control effect; nearly all actives have a fitted effect of over 50% in size. The conditions noted are these: ATP luminescence (CellTiter-Glo), 18 h, stronger effect = lower value. In outline:
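Luminescent ATP quantitation served as the viability read-out. Cells (parental HEK293, 2,000/well) received compounds after at least 5 h at 37 C and were exposed for 18 h before a 30 min room-temperature reagent step.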

The nature of test [10]: qHTS assay for cell viability of the p53RE-bla HCT-116 cell line (AID 743292). Also: % is scaled to controls: 0 for no effect and ±100 for the full control effect; nearly all actives have a fitted effect of over 55% in size. In outline: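 Viability of compound-treated p53RE-bla HCT-116 cells is taken from ATP-dependent luciferase luminescence. Treatment lasts 16 h at 37 C after a 5 h settling period; detection follows 30 min at room temperature.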
For test [11], the target named is DNA polymerase kappa (Homo sapiens) (UniProt Q9UBT6). Briefly: qHTS for Inhibitors of Polymerase Kappa: Confirmatory Assay for Cherry-picked Compounds (AID 720501). Also: potency is read from the fitted curve at half-maximal effect. Particulars: purified Pol-kappa, fluorescent strand-displacement substrate. Summed up:
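10 nM human Pol-kappa was preincubated with compound 15 min at room temperature, then 50 nM (final) primer/template substrate with TAMRA-labeled reporter strand and BHQ-2-labeled template added. Fluorescence (Ex 525, Em 598 nm) read at 0 and 10 min.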

The nature of test [12]: qHTS assay for small molecule agonists of the antioxidant response element (ARE) signaling pathway measured by Nrf2-dependant transcriptional activity (AID 720636; active = well fitted curve in the direction sought with a large enough effect in the repeat runs; an effect the other way counts as inactive or inconclusive; also: % of control where 0% means no effect). Summed up: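 Quantitative HTS format in HepG2 cells stably expressing an ARE-luciferase reporter; 16 hr compound treatment at 37 C, luciferase signal detected with ONE-Glo.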
Test [13] can be described thus: qHTS profiling of the MIPE4 collection as inhibitors of Plasmodium falciparum (3D7) proliferation (AID 743344; call rule not given here;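 also: scaled between DMSO vehicle wells and 0.29 µM artemisinin as full inhibition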). The conditions noted are these: P. falciparum 3D7 in erythrocytes, SYBR Green DNA fluorescence, 72 h; at 9.64 µM (top of the series) unless noted. Summed up:
(§1)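 Erythrocytes infected with P. falciparum (0.3% parasitemia, 2.5% hematocrit) incubated with compounds 72 h at 37 C, 5% CO2. Lysis with saponin/Triton buffer containing SYBR Green I, overnight at room temperature in the dark; DNA fluorescence (485/535 nm) normalised to 0.29 uM artemisinin and DMSO.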

A short description of test [14]: qHTS profiling of the MIPE4 collection as inhibitors of Plasmodium falciparum (DD2) proliferation (AID 743345; call rule not given here). The conditions noted are these: P. falciparum Dd2 in erythrocytes, SYBR Green DNA, 72 h; at 9.64 µM (top of the series) unless noted. Summed up:
as §1

A short description of test [15]: qHTS profiling of the MIPE4 collection as inhibitors of Plasmodium falciparum (DD2) proliferation (Rep 2) (AID 743346; call rule not given here). Particulars: P. falciparum Dd2 in erythrocytes, SYBR Green DNA, 72 h; at 9.64 µM (top of the series) unless noted. Summed up:
as §1

A short description of test [16]: qHTS profiling of the MIPE4 collection as inhibitors of Plasmodium falciparum (HB3) proliferation (AID 743347; call rule not given here;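 also: plate controls were DMSO vehicle wells for no effect and artemisinin wells for full effect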). The conditions noted are these: P. falciparum HB3 in erythrocytes, SYBR Green DNA, 72 h; at 9.64 µM (top of the series) unless noted. Summed up:
as §1

Values joined by “and” are separate entries in the source; they are usually repeats but may differ in a detail not shown here. Identical values can stand only once. Inconclusive results are not listed. The list shows a part of the results. Active and inactive are the calls of the source. Unless noted, calls follow the shape of the dose curve; as a rule, active = well fitted curve in the direction sought with a large enough effect; inconclusive = small, poorly fitted or top-dose-only effect, or another doubt; inactive = no such curve, though single readings can be large; an effect the other way counts as inactive or inconclusive.

DNA polymerase kappa (Homo sapiens), sequence (Q9UBT6 whole entry, looked up): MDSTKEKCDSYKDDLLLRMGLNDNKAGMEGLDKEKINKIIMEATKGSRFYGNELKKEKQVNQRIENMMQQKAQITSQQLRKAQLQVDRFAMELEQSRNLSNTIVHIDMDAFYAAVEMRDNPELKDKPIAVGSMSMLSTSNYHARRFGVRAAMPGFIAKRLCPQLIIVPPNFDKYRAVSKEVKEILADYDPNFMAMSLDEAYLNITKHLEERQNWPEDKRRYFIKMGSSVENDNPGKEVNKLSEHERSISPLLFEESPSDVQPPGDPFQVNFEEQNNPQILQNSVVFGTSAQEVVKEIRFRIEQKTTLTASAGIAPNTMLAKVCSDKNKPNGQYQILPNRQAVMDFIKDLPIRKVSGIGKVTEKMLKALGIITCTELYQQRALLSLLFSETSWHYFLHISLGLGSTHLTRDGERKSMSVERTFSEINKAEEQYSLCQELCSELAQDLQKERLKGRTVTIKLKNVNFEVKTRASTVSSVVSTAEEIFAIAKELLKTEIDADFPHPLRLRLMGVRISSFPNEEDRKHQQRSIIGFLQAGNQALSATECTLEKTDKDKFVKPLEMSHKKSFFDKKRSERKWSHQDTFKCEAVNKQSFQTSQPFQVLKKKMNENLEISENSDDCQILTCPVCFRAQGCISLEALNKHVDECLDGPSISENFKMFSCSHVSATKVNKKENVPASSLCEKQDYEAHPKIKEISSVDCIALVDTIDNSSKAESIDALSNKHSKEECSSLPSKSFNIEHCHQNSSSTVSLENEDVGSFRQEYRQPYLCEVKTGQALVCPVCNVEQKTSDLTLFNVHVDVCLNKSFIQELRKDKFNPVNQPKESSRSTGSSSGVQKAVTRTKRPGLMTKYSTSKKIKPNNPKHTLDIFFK

For `CCCCC1(COC(=O)CCC(=O)O)C(=O)N(c2ccccc2)N(c2ccccc2)C1=O`, the max response in [1] was 1.1% (inactive). Further, the compound was called inactive in [2], in test [3], in test [4], in test [5] and in test [6].
Turning to `CCS(=O)(=O)CCn1c([N+](=O)[O-])cnc1C`, the max response in test [1] is 9.95% (inactive). For the same compound, the outcome in [2], in test [3], in [4], in [5] and in [6] was inactive.
For `C1CCN2C[C@@H]3C[C@@H](CN4CCCC[C@@H]34)[C@H]2C1`, in test [1], the max response is 2.03% (inactive). Further, the result in [2], in test [3], in [4], in test [5] and in test [6] was inactive.
Consider `Cc1cc(-n2nc3ccc(Cl)cc3n2)c(O)c(C(C)(C)C)c1`, for which, in test [1], the max response is -8.61% (inactive). In addition, the compound was classed as inactive in test [2], in test [3], in [4], in test [5] and in test [6].
`NS(=O)(=O)c1cc(-c2nn[nH]n2)c(NCc2cccs2)cc1Cl`: the max response in test [1] is 54.3% (inactive). Besides, the result in [2], in test [3], in test [4], in [5] and in test [6] was inactive.
On to `O=c1[nH]cnc2nc[nH]c12`, for which the max response in test [1] is -7.32% (inactive). For the same compound, the outcome in test [2], in test [3], in [4], in test [5] and in test [6] was inactive.
Consider `CNc1c2c(nn1C)CCCC2`, for which, in test [1], the max response was 6.79% (inactive). For the same compound, the result in [2], in test [3], in [4], in test [5] and in test [6] was inactive.
`CC(C)CCOC(=O)c1ccc(N(C)C)cc1`: in test [1], the max response was -13.7% (inactive). Moreover, the compound was called inactive in [2], in [3], in [4], in test [5] and in test [6].
As for `COc1ccc(Cc2cnc(N)nc2N)cc1OC`, the max response in [1] was 1.42% (inactive). The call in [2], in [3], in test [4], in [5] and in test [6] was inactive.
Take `O=C(NCC(O)CO)c1c(I)c(C(=O)NCC(O)CO)c(I)c(N(CCO)C(=O)CO)c1I` (stereo not given): the max response in [1] was 8.95% (inactive). Besides, the compound was called inactive in [2], in test [3], in test [4], in test [5] and in test [6].
In the case of `COc1cc(C(=O)NCCCCCC(=O)O)cc(OC)c1OC`, the max response in test [1] is 4.11% (inactive). Also, the compound was called inactive in test [2], in [3], in test [4], in [5] and in test [6].
As to `CO[C@@]1(NC(=O)C(C(=O)O)c2ccc(O)cc2)C(=O)N2C(C(=O)O)=C(CSc3nnnn3C)CO[C@@H]21` (stereo not given in full), the max response in test [1] was 2.23% (inactive). The compound was called inactive in test [2], in test [3], in test [4], in test [5] and in test [6].
For the compound `NC(=O)NC1NC(=O)NC1=O` (stereo not given), the max response in test [1] is -4.09% (inactive). In addition, the compound was called inactive in test [2], in [3], in [4], in test [5] and in test [6].
As to `CC1CCN(CCCC(=O)c2ccc(F)cc2)CC1`, in test [1], the max response was 1.92% (inactive). Also, the outcome in test [2], in test [3], in test [4], in test [5] and in test [6] was inactive.
Take `Cc1ccsc1/C=C/C1=NCCCN1C`: in test [1], the max response is 6.27% (inactive). Moreover, the result in [2], in test [3], in test [4], in test [5] and in test [6] was inactive.
As to `CCCCCOC(=O)Nc1nc(=O)n([C@@H]2O[C@H](C)[C@@H](O)[C@H]2O)cc1F`, in test [1], the max response is 5.02% (inactive). Also, the compound was classed as inactive in test [2], in [3], in test [4], in test [5] and in test [6].
For `CCCCOC(=O)c1ccc(N)cc1`, the outcome in [7], in [10], in [2], in test [3], in test [4] and in test [5] was inactive. Also, the max response in test [8] was -19.9% (inactive); in test [1] it was -1.98% (inactive); in test [9], 3.29% (inactive).
On to `C[C@@H](N)C(=O)O`, for which the max response in [1] was -2.49% (inactive). The compound was classed as inactive in [2], in test [3], in [4] and in test [5].
As to `COc1ccc(-c2cc(=O)c3c(O)cc(O[C@@H]4O[C@H](CO[C@@H]5O[C@@H](C)[C@H](O)[C@@H](O)[C@H]5O)[C@@H](O)[C@H](O)[C@H]4O)cc3o2)cc1O`, the Potency in test [11] is 18.9 µM (active). In addition, the max response in test [1] is -2.29% (inactive). The compound was classed as inactive in test [2], in test [3], in [4] and in [5].
Turning to `CN1C[C@@H]2C[C@H]1CN2c1cc2c(cc1F)c(=O)c(C(=O)O)cn2C1CC1`, the max response in [1] is 2.79% (inactive). Besides, the outcome in test [2], in test [3], in test [4] and in test [5] was inactive.
Consider `Nc1ccc(S(=O)(=O)c2ccc(N)cc2)cc1`, for which the outcome in [12], in test [7], in test [10], in test [2], in test [3] and in [4] was inactive. In addition, the compound was called inactive in [5]. For the same compound, the max response in [8] is -3.28% (inactive) and -10.9% (inactive); in test [1] it was -3.88% (inactive); in [9], -5.62% (inactive) and -11.7% (inactive). In [13], this compound gave a parasite growth, % of DMSO control of 91.3%. Also, the parasite growth remaining, % of DMSO control (lower = more inhibition) in test [14] is 103%. Further, in test [15], the parasite growth, % of control (lower = inhibition) is 101%. Also, the growth, % of control in test [16] came out at 100%.
For the compound `Cc1c(I)c(=O)n(-c2ccccc2)n1C`, the max response in test [1] is 4.77% (inactive). Besides, the call in [2], in test [3], in test [4] and in test [5] was inactive.
With `CC(=O)[C@@]1(O)CC[C@H]2[C@@H]3C[C@H](C)C4=CC(=O)C=C[C@]4(C)[C@@]3(F)[C@@H](O)C[C@@]21C`, the max response in test [1] is -2.09% (inactive). The call in test [2], in test [3], in test [4] and in test [5] was inactive.
In the case of `NS(=O)(=O)c1ccc(NC(=O)CCC(=O)O)cc1`, in [1], the max response is -3.82% (inactive). Moreover, the result in test [2], in [3], in test [4] and in test [5] was inactive.
Consider `NNc1nnc(NN)c2ccccc12`, for which, in test [1], the max response was 5.69% (inactive). Besides, the result in test [2], in [3], in test [4] and in test [5] was inactive.
For `CC(=O)Nc1ccc(C(=O)O)cc1`, the outcome in test [12], in [7], in test [10], in test [2], in [3] and in test [4] was inactive. In addition, in [5], the call was inactive. Besides, the max response was -5.69% (inactive) in [8], 7.86% (inactive) in test [1] and -10.3% (inactive) in test [9].
